Active and inactive are the calls of the source. How the source made its calls: active means hit-call score of the fitted dose curve at least 0.9, where 1 is the maximum; inactive means score below 0.9.
Assay: ATG_GRE_CIS: Attagene CIS-FACTORIAL HepG2 Assay for human Glucocorticoid Response Elements (GRE) (AID 2282947)
Details: HepG2 GRE cis-reporter, Attagene multiplex mRNA; actives raise or lower the signal
Experimental: ATG_CIS is a cell-based, multiplexed-readout assay that uses HepG2, a human liver cell line, with measurements taken at 24 hours after chemical dosing in a 24-well plate.ATG_GRE_CIS is one of 52 assay component(s) measured or calculated from the ATG_CIS assay. It is designed to make measurements of mRNA induction, a form of inducible reporter, as detected with fluorescence intensity signals by Reverse transcription polymerase chain reaction (RT-PCR) and Capillary electrophoresis technology.Data from the assay component ATG_GRE_CIS was analyzed into 1 assay endpoint. This assay endpoint, ATG_GRE_CIS, was analyzed with bidirectional fitting relative to DMSO as the negative control and baseline of activity. Using a type of inducible reporter, measures of mRNA for gain or loss-of-signal activity can be used to understand the reporter gene at the transcription factor-level as they relate to the gene NR3C1. Furthermore, this assay endpoint can be referred to as a primary readout, because this assay has produced multiple assay endpoints where this one serves a reporter gene function. To generalize the intended target to other relatable targets, this assay endpoint is annotated to the nuclear receptor intended target family, where the subfamily is steroidal.
Human liver HepG2 cells are transiently transfected with multiple reporter transcription units (MRTUs) in 6-well plates using FuGene 6 reagent (Roche; 3 ml FuGene/1 mg DNA). The MRTU constructs are regulated by a cis-regulating element (promoter). […] A major difference between the CIS and TRANS system is that in CIS activities of endogenous TFs are measured, whereas the TRANS assay evaluates changes in activities of exogenous, chimeric NR-Gal4 proteins. […] At the end of 24 hour incubation, total RNA was isolated using TriZol reagent (Invitrogen). The isolated RNA is then reverse-transcribed using oligo(dT) primer and Mo-MLV reverse transcriptase (Invitrogen) with DNAse I (Ambion) treatment for 30 min. The one-tenth of the produced cDNA was amplified by PCR using Taq DNA polymerase (Invitrogen) and two reporter sequence-specific primers. The PCR products were fluorescently labeled by primer extension with 6-arboxyfluorescein (6-FAM) 5'-labeled reporter sequence-specific primer (2 min at 95 C, 20 s at 68 C and 10 min at 72 C) and these products were digested with 5U of HpaI (New England Biolabs) for 2h at 37 C. The fragments were purified using Qiaquick PCR columns (Qiagen), analyzed on an ABI 3130xL genetic analyzer (Applied Biosystems) with peak positions identified by using a set of X-rhodamine (ROX)-labeled MapMarker1000 molecular weight standards (BioVentures). The raw capillary electrophoresis data was processed using Attagraph software (Attagene).

Row | SMILES | outcome | AC50
1 | CCCCN(CCCC)C(=S)[S-].CCCCN(CCCC)C(=S)[S-].[Ni+2] | inactive | –
2 | COC(=O)Nc1cccc(OC(=O)Nc2cccc(C)c2)c1 | inactive | –
3 | Clc1cnc(Oc2ccc(Oc3ncc(Cl)cc3Cl)cc2)c(Cl)c1 | inactive | –
4 | O=C1C=CC(=O)c2ccccc21 | inactive | –
5 | O=C(O)COc1cc(Cl)c(Cl)cc1Cl | inactive | –
6 | N#Cc1ccccc1Cl | inactive | –
7 | CCOC(=O)Cc1ccccc1 | inactive | –
8 | N#Cc1ccc(Cl)cc1 | inactive | –
9 | CCC[CH2][Sn]([CH2]CCC)([CH2]CCC)[CH2]CCC | inactive | –
10 | Nc1ccc(Br)cc1 | inactive | –
11 | CCCCCCCCCCCCCCC(Br)C(=O)O (stereo not given) | – | 159 µM (active)
12 | C=CCCl | inactive | –
13 | OC(c1ccc(Cl)cc1)(c1ccc(Cl)cc1)c1cccnc1 | inactive | –
14 | CC1(C)COP(Oc2ccccc2)OC1 | inactive | –
15 | CN(N=O)c1ccc([N+](=O)[O-])cc1 | inactive | –
16 | [F][Sn]([c]1ccccc1)([c]1ccccc1)[c]1ccccc1 | inactive | –
17 | CC(C)[N+](=O)[O-] | inactive | –
18 | CCCCCCCCCCCCBr | inactive | –
19 | CC(=O)CN(CC(C)=O)N=O | inactive | –
20 | Cc1cccc(C)c1NC(=O)CN1CCCC1=O | inactive | –

Row | SMILES | outcome | AC50
21 | Clc1ccc(C(Cl)(Cl)Cl)cn1 | inactive | –
22 | Clc1cccc(Cl)c1Cl | inactive | –
23 | C=CCc1ccccc1O | inactive | –
24 | CCCCC(CC)C(=O)Cl (stereo not given) | inactive | –
25 | O=C1c2ccccc2C(=O)C1C(=O)C(c1ccccc1)c1ccc(Cl)cc1 (stereo not given) | inactive | –
26 | CC(C)[C@H](C(=O)OC(C#N)c1cccc(Oc2ccccc2)c1)c1ccc(OC(F)F)cc1 (stereo not given in full) | inactive | –
27 | O=C(N[C@H]1CN2CCC1CC2)c1ccc2c(c1)OCCO2 | inactive | –
28 | O=C(Cc1ccccc1)OCCc1ccccc1 | inactive | –
29 | O=[N+]([O-])c1ccccc1O | inactive | –
30 | O=S1OC[C@@H]2[C@H](CO1)[C@]1(Cl)C(Cl)=C(Cl)[C@@]2(Cl)C1(Cl)Cl (stereo not given in full) | inactive | –
31 | CC(C)=CC1C(C(=O)OCc2cccc(Oc3ccccc3)c2)C1(C)C (stereo not given) | inactive | –
32 | OC(Cc1ccccc1Cl)(Cn1cncn1)C1(Cl)CC1 (stereo not given) | inactive | –
33 | O=C(NC(=O)c1c(F)cccc1F)Nc1cc(Cl)c(F)c(Cl)c1F | inactive | –
34 | Brc1ccc(Oc2c(Br)cc(Br)cc2Br)c(Br)c1 | inactive | –
35 | NC(=O)CCl | inactive | –
36 | CC1CC(=O)O1 (stereo not given) | inactive | –
37 | CCOP(=O)(OCC)OC(=CCl)c1ccc(Cl)cc1Cl | inactive | –
38 | CC(O)(CS(=O)(=O)c1ccc(F)cc1)C(=O)Nc1ccc(C#N)c(C(F)(F)F)c1 (stereo not given) | inactive | –
39 | Fc1cccc(Cl)c1CCl | inactive | –
40 | c1ccc2c(c1)Oc1ccccc1O2 | inactive | –
